Active and inactive are the calls of the source. A call without a number means that no potency is given here. Calls come from the whole dose curve; as a rule, active = well fitted activation curve with a large enough effect in the repeat runs; inconclusive = weak or mixed curves; inactive = flat fitted curve, though single readings scatter.
test: Caspase-3/7 induction in CHO-K1 cells by small molecules, qHTS assay (AID 1346980); conditions: CHO-K1 caspase-3/7 induction, Caspase-Glo luminescence, 17 h; series mostly up to 92.4 µM; note: nearly all actives have a fitted effect of over 15% in size
From the text: National Center for Advancing Translational Sciences [NCATS]
NIH Chemical Genomics Center [NCGC]
U.S. Environmental Protection Agency [EPA]
National Institutes of Environmental Health Sciences [NIEHS]
National Toxicology Program [NTP]
Apoptosis is a process of programmed cell death and plays a central role in the development of multicellular organisms. It is a highly regulated process and induces cell death by activating caspases, which are the members of cysteine aspartic acid-specific protease (caspase) family. Caspases involved in apoptosis are classified by their mechanism of action as initiator caspases (caspase-2, -8, -9 and -10) and executioner caspases (caspase-3, -6, and -7). Inhibition of apoptosis results in number of cancers, autoimmune diseases, inflammatory diseases and viral infection. To identify small molecule compounds that induce apoptosis, a homogeneous, luminescent Caspase-Glo 3/7 assay was used. Wild type CHO-K1 cells were used to screen Tox21 libraries for identifying caspase-3/7 activity inducers.
CHO-K1 cells were dispensed at 1,500 per well in 5uL of culture medium into white solid bottom 1536-well plates (Corning Life Sciences, Corning, NY) using a Multidrop Combi (Thermo Scientific, Waltham, MA) dispenser. The assay plates were incubated at 37 C and 5% CO2 for 5hr, and then 23nL of compounds dissolved in DMSO and positive control were transferred using a Pintool station (Wako, San Diego, CA). The assay plates were incubated at 37C and 5% CO2 for 17hr. For caspase-3/7 activity read, 4uL of Caspase-Glo 3/7 reagent (Promega Corporation, Madison, WI) was added to each well of the assay plates using Flying Reagent Dispenser (FRD, Aurora Discovery, San Diego, CA) and incubated the assay plates at room temperature for 30min. The luminescence signal was quantified using a ViewLux plate reader (Perkin Elmer, Shelton, CT).
Potency is the fitted concentration of half-maximal effect.

| SMILES | Potency | caspase-3/7 activation |
| --- | --- | --- |
| NNc1nc(-c2ccc(N)cc2)cs1 | inactive | – |
| NC(=O)NS(=O)(=O)c1ccc(N)cc1 | inactive | – |
| CCC(CN)=C(c1ccccc1)c1ccccc1 | inactive | – |
| CN(C/C=C/C#CC(C)(C)C)Cc1cccc2ccccc12 | inactive | – |
| CCOC(=O)/C=C(C)/C=C/C=C(C)/C=C/c1c(C)cc(OC)c(C)c1C | inactive | – |
| CCCCCCCCCCC=O | inactive | – |
| CSc1ccc(/C=C2/C(C)=C(CC(=O)O)c3cc(F)ccc32)cc1 | inactive | – |
| CCCCCCCC(=O)[O-].CCCCCCCC(=O)[O-].[Zn+2] | inactive | – |
| CS(=O)(=O)CCNCc1ccc(-c2ccc3ncnc(Nc4ccc(OCc5cccc(F)c5)c(Cl)c4)c3c2)o1 | inactive | – |
| CCCC/C=C/CCCCO | inactive | – |
| CN(C)[C@@H]1C(=O)C(C(N)=O)=C(O)[C@@]2(O)C(=O)C3=C(O)c4c(O)cccc4C[C@H]3C[C@@H]12 | inactive | – |
| CC(C)(C)c1ccc(C(=O)CCCN2CCC(OC(c3ccccc3)c3ccccc3)CC2)cc1 | 21.1 µM (active) | – |
| CCCCCCCCCCCCCCCC(=O)OC[C@H](O)[C@H]1OC(=O)C(O)=C1O | inactive | – |
| NNc1nc(-c2ccccc2)cs1 | inactive | – |
| [O-][n+]1ccccc1SSc1cccc[n+]1[O-] | – | -5.93% [at 19 µM] (inactive) |
| Cc1oc(-c2ccccc2)nc1CCC(=O)c1ccc(CC2SC(=O)NC2=O)cc1 (stereo not given) | inactive | – |
| CCCCCCCCCCCC[N+](C)(C)CCCCCCCCCCCC | inactive | – |
| CN1CCN(CCC(=O)N2c3ccccc3Sc3ccc(C(F)(F)F)cc32)CC1 | inactive | – |
| On1ccccc1=S | inactive | – |
| Cc1cc(O)c2ccccc2c1O | inactive | – |

| SMILES | Potency | caspase-3/7 activation |
| --- | --- | --- |
| CC(=O)OCC(C)OC(C)=O (stereo not given) | inactive | – |
| C[C@]12CCC(=O)C=C1CC[C@@H]1[C@@H]2[C@@H](O)C[C@@]2(C)[C@H]1CC[C@]2(O)C(=O)COC(=O)CCC(=O)O | inactive | – |
| C/C=C(\C)C(=O)OCc1ccccc1 | inactive | – |
| [Cl][Bi]([Cl])([c]1ccccc1)([c]1ccccc1)[c]1ccccc1 | inactive | – |
| CCCCCCCCS(=O)C(C)Cc1ccc2c(c1)OCO2 (stereo not given) | inactive | – |
| CC(C)(C)C(=O)OCOC(=O)[C@@H]1N2C(=O)[C@@H](NC(=O)[C@H](N)c3ccccc3)[C@H]2SC1(C)C | inactive | – |
| OCCN(CCO)c1nc(N2CCCCC2)c2nc(N(CCO)CCO)nc(N3CCCCC3)c2n1 | inactive | – |
| Cn1cc(C(=O)[C@@H]2CCc3nc[nH]c3C2)c2ccccc21 | inactive | – |
| Oc1ccc(Cl)cc1Sc1cc(Cl)ccc1O | inactive | – |
| Oc1ccc2cc(SSc3ccc4cc(O)ccc4c3)ccc2c1 | inactive | – |
| Nc1ccc2c3c(cccc13)-c1ccccc1-2 | inactive | – |
| Cc1cccc(CN2CCN(C(c3ccccc3)c3ccc(Cl)cc3)CC2)c1 (stereo not given) | inactive | – |
| Nc1nc2ccccc2n1Cc1ccc(F)cc1 | inactive | – |
| O=c1cc(-c2ccc(O)cc2)oc2cc(O)cc(O)c12 | inactive | – |
| CCN(Cc1cccnc1)C(=O)c1cccc(Cl)c1[C@]1(C)C(=O)N(Cc2ccc(OC)cc2OC)c2ccc(Cl)cc21 | inactive | – |
| O=C(Nc1cccc([N+](=O)[O-])c1)c1cc2ccccc2cc1O | inactive | – |
| O=C(N/N=C/c1ccccc1O)c1ccncc1 | inactive | – |
| Nc1ccc2cc(S(=O)(=O)O)cc(O)c2c1N=Nc1ccccc1C(F)(F)F | inactive | – |
| CCN(CCC#N)c1ccc(N=Nc2c(Cl)cc([N+](=O)[O-])cc2Cl)cc1 | inactive | – |
| O=C(Oc1ccccc1)c1ccccc1C(=O)Oc1ccccc1 | inactive | – |

— PubChem BioAssay (Tox21)
